In PubChem BioAssay (NCI):
This is part of a sample that, as a whole, favours compounds with a hit. Of some 83,000 tested, about 20% had one in any assay.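 Note: values are percent growth. 100 is the growth of untreated cells, values between 100 and 0 indicate rising inhibition; between -100 and 0 indicates cell death.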 A number with no mark means an inactive call. The source made the active and inactive calls. Rule for the calls: active = growth percent below 10; inactive = the rest.

Test system: MDA-MB-468 breast
Assay: NCI-60 one-dose screen, 48 h (100 = growth as untreated, 0 = no growth, -100 = all killed)
Conditions: 10 µM unless noted

SMILES | growth
COC(=O)c1c2c(c(C)[n+]([O-])c1C)C(=O)C=CC2=O | -33% (active)
COC(=O)c1cncc(C(=O)Nc2ccc(-n3cnc4ccccc43)cc2)c1 | 101%
C[C@H](C(=O)N[C@@H](Cc1ccc(-c2ccccc2)cc1)C(=O)NC1CC(C)(C)NC(C)(C)C1)c1ccc(-c2ccccc2)c(F)c1 | -65.9% (active)
CC(C)(C)n1cc(-c2ccnc(NCCNS(=O)(=O)c3cccc4ccccc34)c2)c(-c2cccc(O)c2)n1 | 46.2%
C=CCc1cc(Cl)cc2c(OC(C)=O)c(C(C)=O)c(-c3ccccc3)nc12 | 116%
O=C(c1ccc(Cl)cc1)C1[C@H](c2ccc(Cl)cc2)[C@@H](c2ccccc2)NC12C(=O)Nc1ccc(Br)cc12 (some centres not stated) | 45.8%
Cc1c(C(=O)Nc2ccccc2F)sc2c(=O)[nH]cnc12 | 106%
CC(C)N1CC(=O)N2CSCC2C1=O (configuration not stated) | 92.6%
Cc1cc(Cl)ccc1Nc1nc(C(F)(F)F)ccc1C(=O)N/N=C/c1ccccc1Cl | 6.05% (active)
CCN1CCN(Cc2ccc(C(=O)Nc3ccc(C)c(Oc4ccc(-c5[nH]nc6ncnc(N)c56)cc4)c3)cc2C(F)(F)F)CC1 | 118%
CCC(=O)c1ccc(O)c(OC)c1 | 103%
COc1cccc2c1O/C(=C\c1ncc([N+](=O)[O-])n1C)C2=O | 19%
COc1ccc(/C=C2\SC(=Nc3cc(C)[nH]n3)NC2=O)cc1 | 82.6%
COC(=O)C1(O)NC(=C(C#N)C#N)C(C#N)=C1C(=O)c1ccc(OC)c(OC)c1 (configuration not stated) | 110%
COc1cc(C2CC(c3cccc(Nc4ccncc4)c3)=Nc3c(N)ncnc3N2)cc(OC)c1OC (configuration not stated) | 47.6%
Cc1cc(N/N=C/c2nc(-c3ccc(Br)cc3)oc2C)c2cc(Br)ccc2n1 | -5.21% (active)
COc1ccc2c(C3=C(c4c[nH]c5ccccc45)C(=O)N(O)C3=O)coc2c1 | 88.6%
N#Cc1ccc(O)c(C2=NCC(c3cccc(Oc4ccccc4)c3)O2)c1 (configuration not stated) | 27%
CCCCCc1ccc(S(=O)(=O)Nc2cc(-c3csc(NC(=O)CN4CCN(CCO)CC4)n3)ccc2OC)cc1 | 69.1%
O=C(CNCCO)Nc1ccc2ncnc(Nc3ccc(OCc4cccc(F)c4)c(Cl)c3)c2c1 | -17.8% (active)
O=C(/C=C/c1cn(-c2ccccc2)nc1-c1ccccc1)OCc1cn(-c2cccc([N+](=O)[O-])c2)nn1 | 107%
COc1ccc(C(C(=O)O)c2ccc(OC)cc2)cc1 | 113%
O=C(/C=C/c1ccc(Br)cc1)c1ccc(-n2cc(CN3CCN(c4cc5c(cc4F)c(=O)c(C(=O)O)cn5C4CC4)CC3)nn2)cc1 | 92.2%
C=C(C)[C@@H]1C[C@@H]2Cc3cc(F)ccc3N1O2 | 104%
c1ccc(OCCC[P+](c2ccccc2)(c2ccccc2)c2ccccc2)cc1 | -7.95% (active)
Cc1cc(N(CCCNc2ccnc3cc(Cl)ccc23)Cc2ccco2)nc(Cl)n1 | 32.4%
CCCCCN1CCN(C(CC(=O)c2ccccc2)C(=O)c2ccccc2)CC1 (configuration not stated) | 103%
